# The full ranking holds about 33,000 sequences; the median of “E-score (-0.5 to 0.5)” is about -0.021, and the highest 2% start at about 0.32. This excerpt belongs to a sample that is enriched for the highest values.
# Molecular target: T1, Zap1 (UniProt P47043)
# T1 sequence: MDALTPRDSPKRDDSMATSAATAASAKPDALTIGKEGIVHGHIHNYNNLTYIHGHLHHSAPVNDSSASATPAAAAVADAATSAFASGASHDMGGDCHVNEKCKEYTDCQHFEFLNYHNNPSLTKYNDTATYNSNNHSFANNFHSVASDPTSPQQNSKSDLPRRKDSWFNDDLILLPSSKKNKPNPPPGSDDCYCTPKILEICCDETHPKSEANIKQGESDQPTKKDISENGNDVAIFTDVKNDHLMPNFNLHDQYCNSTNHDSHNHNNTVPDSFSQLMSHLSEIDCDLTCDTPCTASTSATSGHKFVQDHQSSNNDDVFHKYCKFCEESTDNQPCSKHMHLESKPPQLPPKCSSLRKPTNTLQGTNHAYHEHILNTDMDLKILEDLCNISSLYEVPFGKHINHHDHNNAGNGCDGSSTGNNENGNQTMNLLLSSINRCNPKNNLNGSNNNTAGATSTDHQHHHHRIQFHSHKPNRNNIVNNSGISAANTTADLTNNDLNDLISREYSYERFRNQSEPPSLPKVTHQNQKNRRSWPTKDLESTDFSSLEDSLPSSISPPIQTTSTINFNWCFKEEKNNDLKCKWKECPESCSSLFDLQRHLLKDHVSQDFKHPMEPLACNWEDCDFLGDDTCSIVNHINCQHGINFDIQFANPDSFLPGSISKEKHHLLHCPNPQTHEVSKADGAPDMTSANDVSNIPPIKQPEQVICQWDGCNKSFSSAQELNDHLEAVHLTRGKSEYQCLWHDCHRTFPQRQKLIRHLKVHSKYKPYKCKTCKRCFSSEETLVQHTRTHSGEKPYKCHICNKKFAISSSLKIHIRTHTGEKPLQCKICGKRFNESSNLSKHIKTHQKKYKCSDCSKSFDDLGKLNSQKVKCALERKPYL
# Test: PBM E-score (8-mer binding enrichment) (E-score (-0.5 to 0.5)); higher = stronger / more preferred TF binding
# Settings: protein concentration: 200 nM; construct: GST-full length
# Method: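 Universal 'all 10-mer' protein binding microarrays (Agilent AMADID 015681) probed with GST-tagged S. cerevisiae TFs (full-length or DBD) made by in vitro transcription/translation (PURExpress), about 100-200 nM. Bound TF was detected with fluorescent anti-GST. Each ungapped 8-mer (which stands for itself and its reverse complement) is scored by the PBM enrichment score (E-score), a modified Wilcoxon-Mann-Whitney statistic from -0.5 to +0.5, computed with the Universal PBM Analysis Suite. Scale: above 0.35 generally sequence-specific binding.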
row,Sequence,PBM E-score
1,TGCATCAA,0.122
2,AATGAAGT,0.0905
3,AAGCACAA,0.154
4,CCCTAAGG,0.402
5,ATAGGTAG,0.172
6,CAGGTTTA,-0.0228
7,GACCTTGC,0.133
8,AGTGACCG,0.115
9,CAAGGTAA,0.191
10,CCTTAGAA,0.211
11,AACCGGTC,0.14
12,AAAGGTGG,0.158
13,TGGGTCAA,0.0925
14,AATACCCA,0.158
15,AGCGGTTA,0.405
16,CCGCCCCC,-0.343
17,CCCATAAA,0.161
18,AACCCTTC,0.424
19,GGTAACAA,0.38
20,ACGGTTAG,0.223
21,CTGGTGAA,-0.0889
22,AGGTCATC,0.373
23,ACCAATCG,0.0293
24,TACCCCTA,0.366
25,CCTAACTA,0.135

row,Sequence,PBM E-score
1,CGAGGTTA,0.455
2,AGGGGGTA,0.0442
3,ACAAGGGG,-0.128
4,AAGGTTTC,0.206
5,AGTGACCC,0.347
6,CCCCTCCC,0.0739
7,ATACCCTA,0.459
8,GTGATTTA,0.193
9,AAGGTACA,0.223
10,GCGGGGCC,-0.0181
11,ATGACCAC,0.289
12,CGCCTTCA,-0.26
13,AGAACCAA,0.148
14,AACCACAG,0.233
15,CAACTGTC,-0.0568
16,CCCCCTAG,-0.343
17,ATGTAACG,0.0833
18,AGTGACCA,0.247
19,ACTATAGG,0.0613
20,GAGCACGA,-0.0755
21,AGACCGGG,0.0501
22,GTAGGGCA,-0.143
23,ATAGGAAC,0.0152
24,CATAACAG,-0.0694
25,GCTCTCTA,-0.246

row,Sequence,PBM E-score
1,CAACCCAA,0.272
2,TCTAACCA,0.231
3,AACTGCGC,-0.0727
4,CCGCCCCG,0.341
5,AAAGTAGT,0.0501
6,GTTGAGAA,-0.027
7,ATGGTTAA,0.357
8,AAACTTAG,0.0118
9,ATCGAACG,-0.183
10,ACAGATCA,0.0477
11,ATGGTTCC,0.21
12,GTACACAA,0.12
13,ACCGGTTG,0.119
14,TACCGGTA,0.355
15,AAAGGTGA,0.25
16,TCCCTAGA,-0.0192
17,GTAATGCA,-0.157
18,TAGTTAAA,0.234
19,AAGTAACG,0.052
20,TAAGGGGA,0.00031
21,ATAACCGA,0.349
22,ATGGTAAC,0.392
23,CGTAGTTA,0.177
24,CCAAAGGG,0.267
25,GGGTCACA,0.398

row,Sequence,PBM E-score
1,GAGGTTCA,0.254
2,ATGAGGAC,-0.0846
3,ACCTCGCG,0.109
4,CCCCTATA,-0.102
5,GAACCGGA,0.0894
6,TGAACACA,0.0543
7,GACTCTCC,-0.236
8,TATAACCA,0.45
9,GGGAAACC,0.324
10,GGTGTAAC,0.262
11,TGAGTGCA,-0.113
12,GAGGTAGC,0.0662
13,ATGGTATC,0.183
14,ACCACCCG,0.184
15,ACCCTTCA,0.341
16,CCAGAAGA,-0.0769
17,ATGTCATC,-0.123
18,GACCGCGA,0.259
19,CACCCTGG,0.169
20,AGGTCTGA,-0.0295
21,GTGTTGAA,-0.0764
22,ACCTTTTG,0.364
23,ATCTCGTA,-0.0363
24,CCACAACG,0.0128
25,CCCTAGGA,0.0656

row,Sequence,PBM E-score
1,CCTAGCAA,0.0808
2,CCAGGTAA,0.041
3,GTTTAGCA,-0.0642
4,AGCCTTGG,-0.208
5,AACGGTCG,0.114
6,CCAACTAC,0.0442
7,CGGGTCCC,-0.116
8,CGGGTTGC,0.18
9,AACCCGGA,0.332
10,ATATCAGA,0.0906
11,ACCCGTAA,0.333
12,AAACCCCA,0.261
13,GTCGTAAC,0.256
14,TGGTTACA,0.395
15,TGACAAAA,0.152
16,AATGGTTA,0.413
17,GAAGGTAA,0.319
18,AATTAACT,0.0482
19,CAGGTTGC,0.0972
20,AGGACCAG,-0.0376
21,AAGTCACA,-0.034
22,CTGTAACA,0.00661
23,GGAACAAA,0.111
24,CAACTAAG,-0.00117
25,AGGTACCT,0.443

row,Sequence,PBM E-score
1,GGCTCAGA,-0.101
2,TACCGCGA,0.328
3,ATAGAAGC,-0.0622
4,CAGTACTA,0.164
5,CCTCAGAA,-0.0154
6,ACTACCCG,0.261
7,GAGCTATA,-0.233
8,ATACCGCA,0.0517
9,AAAAGCGT,-0.06
10,CACCATTA,0.037
11,ACCCTATG,0.368
12,TACCATAA,0.367
13,CGGTACAG,0.12
14,AGGGTGTC,0.304
15,CACAACAA,0.0567
16,TCGTTACA,-0.024
17,ACGGTTGG,-0.0119
18,CGTTATAC,-0.00572
19,ACCCTTAT,0.404
20,AAGGTTCA,0.054
21,GAGTTGCA,-0.0948
22,GCTAACCC,0.32
23,ATGGAGCC,-0.222
24,GTTACAAC,0.291
25,CAGCTGGA,-0.131

row,Sequence,PBM E-score
1,CGTAACAA,0.201
2,AGGGGTCA,0.438
3,AAAGGGAA,-0.0936
4,ATCCTTAG,-0.192
5,ACCTTTAT,0.352
6,GAGTTTAA,0.121
7,AGAGGCCG,-0.144
8,CCCTTAAG,0.335
9,ATGTACCC,0.216
10,CCTTAAAC,0.143
11,GACCCCGA,0.244
12,GCAGGTCA,0.194
13,CCCTCTGA,0.0399
14,TACCAAAA,0.161
15,TACCCGCA,0.364
16,CCACAAAC,0.147
17,GATAAACC,0.21
18,GTTGCCGA,-0.0812
19,GGACCTCC,-0.134
20,GACCCCAC,0.243
21,CCAAAACC,0.331
22,CGTACTTC,-0.125

# — the supplement of paper PMC3334620
